# Screening data deposited in PubChem BioAssay by National Center for Advancing Translational Sciences (NCATS).
# LASV entry inh: qHTS for Inhibitors of binding or entry into cells for Lassa Virus. Lassa virus pseudotype entry inhibition, cell reporter. Potency, µM (series often up to 37.9 µM), for inactives: at the highest dose activity change, negative = inhibition, usual class: inhibitors. 1.2% of 300,000 active. AID 540256, 2011; calls by dose curve; tested in HEK293 cells; note: potency is the fitted concentration of half-maximal effect; % is set by controls: 0 for no effect and ±100 for the full control effect; nearly all actives have a fitted effect of over 50% in size
# HCMV inh: qHTS Assay for inhibitors of the human cytomegalovirus (HCMV) | activity change, negative = inhibition, % at 57.5 µM | HFF cells, HCMV-luciferase reporter, 72 h; active compounds read low | 4.5% of 410,000 active; in the data active = activity change below about -60%; inconclusive = no clear call, values can overlap the other calls; inactive = above about -39%; note: % is set by controls: 0 for no effect and ±100 for the full control effect
#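 Luciferase read-out from HCMV-luciferase-infected HFFs (MOI 1 PFU/cell) 72 h post infection at 37C; compounds added after 16 h cell attachment; activity normalized between buffer-only basal and Salinomycin (10uM) inhibitor controls.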
# MARV entry inh: qHTS for inhibitors of binding or entry into cells for Marburg Virus | Potency, µM (titrated, usually from 37.8 µM), inactives show top-dose activity change, negative = inhibition, actives largely listed as inhibitors | 1.8% of 300,000 active | Marburg virus pseudotyped entry inhibition, cell reporter | AID 540276, 2011; calls by dose curve; tested in HEK293 cells; note: potency is the fitted concentration of half-maximal effect; % is set by controls: 0 for no effect and ±100 for the full control effect
# HCV inhibitor: qHTS Assay for Inhibitors of Hepatitis C Virus (HCV); Huh7.5.1 HCVcc-Cre infection, luciferase reporter, 44 h; Potency, µM (series often up to 41.8 µM), for inactives: at the highest dose activity change, negative = inhibition, most hits filed as inhibitors; 3.4% of 340,000 active; AID 651820, 2012; active = well fitted inhibition curve with a large enough effect; inconclusive = small, poorly fitted or top-dose-only effect, or another doubt; inactive = no such curve, though single readings can be large or run the other way; note: potency is the fitted concentration of half-maximal effect; % is set by controls: 0 for no effect and ±100 for the full control effect
#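 Cells seeded at 1,000/well and cultured 4 h, then compounds added followed by HCVcc-Cre virus (~0.5 moi). After 44 h further culture, luciferase substrate was added, plates held 15 min at room temperature, and luminescence read for 15 sec.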
# SARS PLpro yeast: qHTS of Yeast-based Assay for SARS-CoV PLP. S. cerevisiae expressing SARS-CoV PLpro, growth rescue. Potency, µM (doses to about 32.9 µM), for the others: top-dose activity, positive = growth rescue, hits mostly activators. 0.19% of 330,000 active. AID 485353, 2010; calls by dose curve; note: potency is the fitted concentration of half-maximal effect; 0% is about no effect; nearly all actives have a fitted effect of over 55% in size
# FMDV antiviral: High Throughput Screening for Foot and Mouth Disease Virus Antivirals | FMDV antiviral cell-based qHTS | Potency, µM (titrated, usually from 57.9 µM), inactives show at the top dose activity change, negative = inhibition, hits mostly inhibitors | 1.2% of 410,000 active; calls by dose curve; tested in HEK293T cells; note: read-out not given here; potency is the fitted concentration of half-maximal effect; % is set by controls: 0 for no effect and ±100 for the full control effect; nearly all actives have a fitted effect of over 45% in size
# * = called active by the depositor; ? = inconclusive; · = no result shown; + = active, no number; ! = not active in a repeat; [ ] = dose if it differs, or a comment. In the library only some 8% were active in any assay of this set; here they are far more common.
SMILES,LASV entry inh,HCMV inh,MARV entry inh,HCV inhibitor,SARS PLpro yeast,FMDV antiviral
COc1ccc(/C=C2\SC(=S)N(CCC(=O)N3CCOCC3)C2=O)cc1,15.8%,-10.8,-21.4%,-27.0%,5.5%,26.9%
Cc1ccc(Cn2c(=O)c3cccnc3n(CC(=O)Nc3cc(Cl)ccc3C)c2=O)cc1,·,6.6,22.9%[46.1 µM],·,·,-20.1%
Nc1nc2c(c(=O)[nH]1)C(c1ccccc1)C1=C(N2)c2ccccc2C1=O (stereo not given),·,-10.1,·,1.8%,0.5%,3.9%
COc1cc(Nc2c3c(nc4ccccc24)CCCC3)cc(OC)c1OC,-18.5%[46.1 µM],-35.7,4.47µM*,-21.3%,0.3%,-10.4%
CC(=O)N1CCCc2cc(S(=O)(=O)N3CCCC(C(=O)N4CCN(c5ccccc5)CC4)C3)ccc21 (stereo not given),-19.5%[46.1 µM],+!,·,11.2µM*,11.4%,17.8µM*
Cc1ccc(C)n1-c1c(C(=O)NCCCN2CCN(c3ccc(F)cc3)CC2)sc2ncccc12,-22.5%[46.1 µM],19.2,·,·,·,?
CCC1CN(Cc2cn[nH]c2-c2ccc(OC)cc2)Cc2cc(OC)ccc2O1 (stereo not given),·,·,·,·,·,-20.2%
Cc1ccccc1Cn1nnc(-c2cccc(C(=O)O)c2)n1,13µM*,149.9,5.8µM*,3.4%,-6.0%,-51.4%
COc1ccc(-c2nn(-c3ccccc3)cc2/C=N/N=C(N)N)cc1OC,?,?,10µM*,?,4.8%,?
COc1ccc(OC)c(/C=N/NC(=O)CCN2CCN(C(c3ccccc3)c3ccccc3)CC2)c1,?,-10.6,10µM*,10µM*,-24.6%,0.0%
COc1ccc(/C=C2\SC(=S)N(CCCC(=O)N3CCN(C)CC3)C2=O)cc1,?,-77.3*,?,15.6%,1.1%,5.3%
CCCNC(=O)OCc1cccnc1Sc1ccc(C)cc1,10µM*,53.8,?,5.4%,-10.6%,45.8%
CCCC1/C(=N/O)CC(c2ccccc2)NC1c1ccccc1 (stereo not given),-29.8%[46.1 µM],-101.2*,?,-13.5%,-4.7%,?
Cc1ccc2nc(CCl)[n+]([O-])c(-c3ccccc3)c2c1,18.3%[46.1 µM],16.7,-7.5%[46.1 µM],?,-3.5%,28.2µM*
OC1(c2ccc(OC(F)F)cc2)CSC(=Nc2cccnc2)N1Cc1ccco1 (stereo not given),?,-9.4,?,11.2µM*,-4.2%,8.91µM*
COc1ccc(CCNC(=O)Cc2c(C)c3cc4c(C(C)(C)C)coc4c(C)c3oc2=O)cc1OC,-7.6%[46.1 µM],15.3,-14.1%[46.1 µM],·,·,?
CC(/C=C/c1ccccc1)=N\Nc1ccccc1[N+](=O)[O-],-4.0%[46.1 µM],-72.5*,?,-14.7%,-2.2%,21.3%
CC1C(=O)N(Cc2ccc([N+](=O)[O-])cc2)c2ccccc2N1C(=O)c1c(F)cccc1F (stereo not given),?,?,?,?,-2.2%,35.5µM*
CCSc1nc2cc(OC)c(OC)cc2c(=O)n1CCc1ccccc1,?,?,?,?,-1.7%,-3.2%
CC(C)c1ccc(Nc2c(-c3ccc(N(C)C)cc3)nc3cnccn23)cc1,?,19.1,-1.2%[46.1 µM],·,·,-3.9%
O=C(CCc1nnc2n(Cc3ccccc3Cl)c(=O)c3ccccc3n12)Nc1ccc(F)cc1,·,-10.9,?,·,·,-16.9%
Cn1c(/C=C/N(Cc2ccccc2)c2ccccc2)c([N+](=O)[O-])c(=O)n(C)c1=O,·,-5.2,·,?,0.5%,2.4%
COC(=O)c1cc(C)nc2c1c(=O)nc(SCc1c(C)cc(C)cc1C)n2C1CC1,-20.4%[46.1 µM],10.4,·,·,·,?
O=C(CN1C(=O)C2CC=CCC2C1=O)Nc1nc(-c2ccc(F)c(F)c2)cs1 (stereo not given),·,-32.1,·,10µM*,-0.2%,?
COc1ccc2oc(=O)c(C(=O)N3CCN(c4ccc(C)cc4)CC3)cc2c1,-2.8%[46.1 µM],-17.8,-2.3%[46.1 µM],·,·,-7.3%
COc1ccc(CNC(=O)c2cnn(-c3nccc(-c4ccco4)n3)c2C)cc1OC,·,·,·,·,·,35.0%
COc1ccccc1CNC(=O)CSc1ccsc1[N+](=O)[O-],·,3.5,·,-0.1%,2.4%,36.1%
COc1ccc(N(CC(=O)N2CCN(c3cccc(C)c3C)CC2)S(=O)(=O)c2c(C)noc2C)cc1,?,-64.7*!,6.9%[46.1 µM],?,-4.1%,-14.2%
CC[C@@]1(C)Cc2c(sc3c2c(=O)n(C)c2nnc(SCc4ccc5c(c4)OCO5)n32)CO1,·,·,-16.7%,·,·,·
